Bioassay records: PubChem BioAssay, National Center for Advancing Translational Sciences (NCATS)
This is a sample that favours compounds with a hit; in the whole collection about 21% have one here.
IL1B secr inh = qHTS for Inhibitors of Inflammasome Signaling: IL-1-beta AlphaLISA Primary Screen; THP-1 LPS/ATP IL-1B secretion, AlphaLISA, 16 h; hits give low values; activity change, % at 57.5 µM; actives 4.7% (n = 360,000); in the data active means activity change below about -50%; inconclusive means mostly about -30% to -49%
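THP-1 cells pretreated 1 hr with compounds (up to 57.5 uM final), then stimulated with LPS (250 ng/mL final) plus ATP (1.25 mM final); secreted IL-1B measured by AlphaLISA after 16 hr, decreased signal indicating inhibition.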
VP16 counter = VP16 counterscreen qHTS for inhibitors of ROR gamma transcriptional activity. Potency, µM (titrated, usually from 53.6 µM), for inactives: at the highest dose activity, negative = inhibition, usual class: inhibitors. actives 3.5% (n = 310,000). AID 2546, 2010. Drosophila S2 Gal4-VP16 UAS-luciferase, luminescence, 20 h;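 further: Gal4-VP16 expression switched on by copper sulfate through the metallothionein promoter; potency means the concentration at half of the fitted maximal effect; nearly all actives have a fitted effect of over 50% in size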
RORg inh = qHTS for inhibitors of ROR gamma transcriptional activity; Nuclear receptor ROR-gamma (Mus musculus), P51450; Drosophila S2 Gal4-RORgamma UAS-luciferase reporter, 20 h; Potency, µM (titrated, usually from 53.6 µM), for inactives: at the top dose activity change, negative = inhibition, hits mostly inhibitors; actives 5.4% (n = 310,000); AID 2551, 2010; further: potency means the concentration at half of the fitted maximal effect; nearly all actives have a fitted effect of over 60% in size
Target sequence (P51450 whole entry, looked up, the tested form may be a part): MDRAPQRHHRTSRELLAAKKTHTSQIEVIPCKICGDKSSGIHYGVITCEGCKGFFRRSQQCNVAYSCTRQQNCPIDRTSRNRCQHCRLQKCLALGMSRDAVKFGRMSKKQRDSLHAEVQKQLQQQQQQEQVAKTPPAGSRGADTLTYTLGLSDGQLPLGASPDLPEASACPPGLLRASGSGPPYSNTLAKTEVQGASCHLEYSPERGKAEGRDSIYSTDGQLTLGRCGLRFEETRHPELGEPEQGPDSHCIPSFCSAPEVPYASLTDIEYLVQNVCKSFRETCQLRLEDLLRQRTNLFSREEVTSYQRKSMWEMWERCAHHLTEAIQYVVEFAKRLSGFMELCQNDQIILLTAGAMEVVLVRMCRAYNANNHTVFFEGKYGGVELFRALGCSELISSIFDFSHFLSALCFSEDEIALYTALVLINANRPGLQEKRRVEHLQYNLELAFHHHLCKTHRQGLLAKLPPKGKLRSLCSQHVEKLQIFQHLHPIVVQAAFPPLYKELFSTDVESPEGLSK
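In this cell-based reporter format, copper sulfate (700 uM final) drives Gal4–ROR gamma fusion expression from a metallothionein promoter in Drosophila Schneider cells; compounds preincubated 1 hr, reporter read after 20 hr at ambient temperature.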
ELG1 repair inh = qHTS screen for small molecules that inhibit ELG1-dependent DNA repair in human embryonic kidney (HEK293T) cells expressing luciferase-tagged ELG1. HEK293T ELG1-luciferase reporter, luminescence, 16 h; DNA damage induced by 5-fluorouridine. Potency, µM (titrated, usually from 46.1 µM), for inactives: at the top dose activity change, negative = inhibition, most hits filed as inhibitors. actives 2.3% (n = 330,000); further: potency means the concentration at half of the fitted maximal effect; nearly all actives have a fitted effect of over 55% in size
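Step one: seed 2,000 cells per well. Step two: pin-transfer compound or DMSO alongside 5-fluorouridine. Step three: incubate 16 hr, 37 °C, 5% CO2. Step four: add ONE-Glo, wait 30 min, read luminescence.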
DT40 TDP1 CPT = qHTS for Inhibitors of human tyrosyl-DNA phosphodiesterase 1 (TDP1): qHTS in cells in presence of CPT; chicken DT40 Tdp1-/-;hTDP1 cells + 20 nM CPT, ATP luminescence, 48 h; Potency, µM (series often up to 46.2 µM), inactives show at the highest dose activity change, negative = growth inhibition, usual class: inhibitors; actives 12% (n = 420,000); AID 686979, 2013; further: potency means the concentration at half of the fitted maximal effect; nearly all actives have a fitted effect of over 55% in size
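Cell growth measured by CellTiter-Glo luminescence after a minimum 48 h, 37 C compound exposure with 20 nM CPT in Tdp1-knockout DT40 cells stably expressing hTDP1, seeded 400/well; qHTS titration format.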
TDP1 cell noCPT = qHTS for Inhibitors of human tyrosyl-DNA phosphodiesterase 1 (TDP1): qHTS in cells in absence of CPT. DT40 Tdp1-/- hTDP1 cells, no CPT, ATP luminescence, 48 h. Potency, µM (top dose mostly 46.2 µM), without a hit: top-dose activity change, negative = growth inhibition, hits mostly inhibitors. actives 15% (n = 420,000); further: potency means the concentration at half of the fitted maximal effect; nearly all actives have a fitted effect of over 55% in size
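Cells were dispensed at 400 per well, compounds added by pin tool, plates incubated ≥48 hr at 37 °C, then CellTiter-Glo added for 30 min at room temperature before luminescence reading. Line: DT40 Tdp1-/- complemented with hTDP1; camptothecin omitted.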
* hit, by the source's call; ? = inconclusive; . = not tested or not shown; [ ] = remark or other dose. Unless noted, the call rests on the fitted dose curve; in most records, active means well fitted curve in the direction sought with a large enough effect; inconclusive means small, poorly fitted or top-dose-only effect, or another doubt; inactive means no such curve, though single readings can be large; an effect the other way counts as inactive or inconclusive. On the % scale 0 is the no-effect control and ±100 the full control effect.

SMILES | IL1B secr inh | VP16 counter | RORg inh | ELG1 repair inh | DT40 TDP1 CPT | TDP1 cell noCPT
O=C(Nc1ccc2c(c1)CN(C(=O)Nc1ccc(F)cc1)CC2)c1ccccn1 | -15 | . | . | . | 5.8µM* | 4.1µM*
COc1ccc(C(=O)NCCN(C)C)c2nc3ccccc3cc12 | -99* | . | . | . | 0.18µM* | 0.16µM*
COc1ccc(CN2C(=O)c3ccccc3C2c2nnnn2-c2ccc3c(c2)OCCO3)cc1 (stereo not drawn) | -19 | . | . | . | ? | 16µM*
N/C(=N\OC(=O)N1CCOCC1)c1ccc(Br)cc1 | -21 | -1% | -6% | ? | 21µM* | ?
Cc1ccc(NC(=O)c2ccc(S(=O)(=O)N3CCCCC3)cc2)nc1 | 1 | . | . | 6% | ? | -13%
CC(C)CN1CC[C@@]2(CCCN(C(=O)c3cnccn3)C2)C1 | . | -12% | 2% | . | 6% | -3%
COC(=O)[C@]12CCCCC=C1N(Cc1ccc(Cl)cc1Cl)C(=O)[C@H](CC(=O)NCC13CC4CC(CC(C4)C1)C3)C2 | 24 | . | . | . | 2% | -18%
CN(c1ccccc1)S(=O)(=O)c1cccc(C(=O)NCC(=O)Nc2ccc(F)c(F)c2F)c1 | -22 | . | . | ? | ? | 16µM*
O=C(CSc1ccc(F)cc1)NC12CC3CC(CC(C3)C1)C2 | ? | 22%[10 µM] | 23% | ? | ? | ?
CCOC(=O)C1=C(COC(=O)CNS(=O)(=O)c2c(F)cc(F)cc2Br)NC(=O)NC1C (stereo not drawn) | 15 | . | . | . | 0% | 11%
Cc1nn(CCC(=O)NNC(=S)Nc2ccc(F)cc2)c(C)c1Br | 17 | ? | 0.89µM* | 1% | ? | ?
CCOc1ccc(S(=O)(=O)Nc2ccc(C(=O)N/N=C(\C)c3ccc(-n4ccnc4)cc3)cc2)cc1 | -20 | 0% | 14% | ? | ? | ?
Clc1ccc(/C=N\Nc2ccccc2)cc1 | 30 | 18% | 1% | 1% | -19% | -26%
C=C1C[C@@H]2C[C@@H]2CN(S(=O)(=O)c2ccc(C)cc2)[C@@H]1COCc1ccccc1 | 3 | . | . | . | 8.2µM* | 8.2µM*
COc1ccc(C2CC(c3ccccc3)=NN2S(=O)(=O)c2ccccc2)cc1 (stereo not drawn) | 0 | 4.5µM* | ? | ? | 7.3µM* | 4.6µM*
CC(=O)c1ccc(NC(=O)C(C)Oc2ccc(N(C)S(=O)(=O)c3ccc(C)cc3)cc2)cc1 (stereo not drawn) | -18 | . | . | ? | ? | ?
CCC(=O)N1CCC1(C)C(=O)NCc1ccccc1SC (stereo not drawn) | -4 | . | . | . | -13% | -14%
CCCCOCCCNc1ncnc2c1[nH]c1ccccc12 | -95* | 10µM* | ? | ? | 2.1µM* | 2.3µM*
CCCCOc1ccc(C2=NC(c3cccs3)=Nc3ccc(CC)cc3N2)cc1 | . | . | . | . | 21µM* | ?
Cc1ccc(CNC(=S)NC2CCCCC2)cc1 | 2 | 4µM* | 4µM* | 10% | ? | ?
O=C(Nc1c2c(nc3ccccc13)CCCC2)c1cccc([N+](=O)[O-])c1 | -5 | ? | 20% | -6% | -6% | -29%
CC(C)CN(C(=O)COC(=O)C1=COCCO1)c1c(N)n(Cc2ccccc2)c(=O)[nH]c1=O | 0 | . | . | 1% | 2% | 0%
Cc1cccc(/C=N/NC(=O)c2cc(Br)ccc2OCc2ccccc2)n1 | 4 | -24% | ? | -26% | ? | 23µM*
Cc1ccc(-c2cc(C(F)F)n3ncc(C(=O)N4CCc5ccccc54)c3n2)cc1 | 44 | 0% | 0% | 21µM* | 1.8µM* | 1.8µM*
Cc1noc(C)c1COc1ccc(C(=O)NCC(c2c(F)cccc2Cl)N(C)C)cc1 (stereo not drawn) | 13 | . | . | ? | ? | ?
SMILES | IL1B secr inh | VP16 counter | RORg inh | ELG1 repair inh | DT40 TDP1 CPT | TDP1 cell noCPT
Cc1cc(S(=O)(=O)Nc2cc3c(cc2N2CCOCC2)n(C)c(=O)n3C)ccc1F | . | . | . | . | 23µM* | 9.2µM*
Cc1cc(CSc2ccccc2)ccc1NC(=O)c1ccc(C)c([N+](=O)[O-])c1 | 53 | 1% | -16% | 0% | -14% | 18µM*
CC1CN(C(=O)Cn2c(=O)oc3ccccc32)CC(C)O1 (stereo not drawn) | 32 | 2% | -6% | 7% | 13% | -10%
CN(C)CCC(=O)N1c2ccccc2Sc2ccc(Cl)cc21 | -59* | -8% | -6% | ? | -7% | -28%
CSc1ncc2c(n1)-c1cc(C)ccc1SC2 | -12 | 7% | -15% | -8% | 2.6µM* | 5.2µM*
COc1ccc(-c2csc(NC(=O)CS(=O)(=O)c3ccccc3)n2)cc1OC | ? | . | . | . | ? | 16µM*
c1ccc(CN2CCC(=NNc3nc4ccccc4[nH]3)CC2)cc1 | 120 | -25% | 22µM* | 1% | 3% | -24%
O=C(CN1CCN(S(=O)(=O)c2ccc(Br)cc2)CC1)c1ccc(O)c(O)c1 | 3 | 15% | -24% | 4% | 18µM* | 7.3µM*
CCOc1ccc(-c2csc(NNC3=NCCCCC3)n2)cc1 | -102* | -9% | ? | ? | 10µM* | 21µM*
N#CCc1c(C#N)c(N)nc(N2CCN(S(=O)(=O)c3ccccc3)CC2)c1C#N | -18 | -3% | ? | 9.2µM* | 8.2µM* | 16µM*
Cc1nc(NC(=O)COC(=O)c2ccc(CO)cc2)c(Cl)cc1Cl | 14 | . | . | 14% | -8% | -3%
CCOc1cccc(C(=O)N(Cc2ccc(F)cc2)C2CCS(=O)(=O)C2)c1 (stereo not drawn) | 9 | 0% | -26% | 0% | 3% | -3%
O=C(N/N=C1\CCc2ccccc21)c1ccncc1 | -5 | -7% | -24% | ? | 3% | -30%
CC(C)c1ccc(NC(=O)C2CCCN2S(=O)(=O)c2ccc3nc(-c4ccccc4)[nH]c3c2)cc1 (stereo not drawn) | . | . | . | . | 10µM* | 7.3µM*
Cc1ccc(NC(=O)c2ccc3c(=O)n4c(nc3c2)CCC4)cc1S(=O)(=O)N(C)C | 11 | . | . | -20% | -23% | ?
Clc1cccc(CN2CCCCCC2)c1 | 3 | 2% | -5% | 21% | -6% | -13%
Cc1ccc(C(c2c(O)cc(C)n(Cc3ccco3)c2=O)N2CCC(C)CC2)cc1 (stereo not drawn) | . | . | . | . | 2% | -13%
